Reference: PubChem BioAssay
Where “and” joins values, the source holds several entries; their conditions need not be identical. Identical values can stand only once. Records with an inconclusive call do not appear. Calls of active or inactive are those of the source. Unless noted, the limit is not given here; nearly all actives have AC50 up to about 26 µM.

Assays:
[1] = P. berghei load reduction in hepatocytes – cell-based, HepG2, luciferase luminescence, HepG2 viability, primary screen (AID 624349; in the data active = parasite load remaining mostly below about 12%, no sharp cut-off; inactive = mostly above about 10%;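 also: 100% = mean of DMSO negative control wells on the same plate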); conditions: P. berghei liver stage in HepG2, luciferase luminescence, concentration not given here; parasite load remaining: stronger effect = lower value; viability: measured here: HepG2 viability without parasites
[2] = EMT-state selective cytotoxicity in co-culture – imaging, PC-3E GFP, TEM4-18 mCherry, primary screen (AID 1345086;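 active = compounds killing one labelled cell type while sparing the other, by normalised counts and ratio limits, not self-fluorescent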;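 as to all read-outs here: cells exposed to compound for 72 h before imaging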;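 as to red/green cell ratio (normalised): normalised mesenchymal count divided by normalised epithelial count so high means epithelial killing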); conditions: PC-3E GFP / TEM4-18 mCherry co-culture, imaging cell counts, at 1 µM; for red/green cell ratio (normalised): actives lie on both sides, counts scaled to control wells, 1 = unselective
[3] = viability loss in pontine glioma line – cell-based, SU-DIPG-XIII, MIPE4.0, CellTiter-Glo, qHTS, dose response (AID 1347061; cut-off not given, nearly all actives have AC50 up to about 37 µM;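 also: cells exposed to compound for 48 hours before readout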); conditions: CellTiter-Glo ATP luminescence
[4] = viability loss in pontine glioma line – cell-based, JHH-DIPG-1, MIPE4.0, CellTiter-Glo, qHTS, dose response (AID 1347062; cut-off not given, nearly all actives have AC50 up to about 27 µM;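 as to AC50: cells exposed to compound for two days before readout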); conditions: JHH-DIPG-1 viability, CellTiter-Glo ATP luminescence
[5] = viability loss in pontine glioma line – cell-based, SU-DIPG-IV, MIPE4.0, CellTiter-Glo, qHTS, dose response (AID 1347063; cut-off not given, nearly all actives have AC50 up to about 30 µM;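 also: compound exposure lasted 48 hours before the viability readout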); conditions: CellTiter-Glo ATP luminescence
[6] = growth inhibition of DIPG cells – cell-based, MIPE4.0 library, CellTiter-Glo luminescence, qHTS (AID 1347066; cut-off not given, nearly all actives have AC50 up to about 30 µM;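 also: cells exposed to compound for 48 hours before readout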); conditions: SU-DIPG-VI viability, CellTiter-Glo ATP luminescence
[7] = viability loss with induced miR-34 in A549 – imaging, A549 dox-inducible miR-34, nuclei and caspase counts, primary screen (AID 1347080;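 active = compounds whose cell count with miR-34 switched on is under 0.7 times the count with it off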); conditions: A549 miR-34 inducible, Hoechst nuclei count, 48 h
[8] = biological target: Mitogen-activated protein kinase 7 (Homo sapiens) (UniProt Q13164); assay: Gal4-ERK5 driven luciferase induction – cell-based, HTS, primary screen (AID 1508626;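 active = luciferase signal above three times the same-plate solvent-only control wells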;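 also: luciferase driven by Gal4-ERK5 fusion binding five Gal4 sites before minimal TATA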); conditions: HeLa Gal4-ERK5 transactivation, 18 h, at 5 µM, stronger effect = higher value
[9] = viability loss in pontine glioma line – cell-based, SU-DIPG-XVII, MIPE5.0, CellTiter-Glo, qHTS, dose response (AID 1347060); conditions: CellTiter-Glo ATP luminescence;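 as to AC50: cells exposed to compound for 48 hours before viability readout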
[10] = viability loss in pontine glioma line – cell-based, SU-DIPG-XIII, MIPE5.0, CellTiter-Glo, qHTS, dose response (AID 1347064; cut-off not given, nearly all actives have AC50 up to about 23 µM;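 as to AC50: cells exposed to compound for 48 hours before the viability read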); conditions: CellTiter-Glo ATP luminescence
[11] = viability loss in pontine glioma line – cell-based, SU-DIPG-XXV, MIPE5.0, CellTiter-Glo, qHTS, dose response (AID 1347065); conditions: CellTiter-Glo ATP luminescence;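 also: cells exposed to compound for 48 hours before ATP readout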
[12] = JHH-DIPG-1 glioma cell viability, MIPE5.0 library, CellTiter-Glo luminescence, qHTS (AID 1347067); conditions: JHH-DIPG-1 glioma viability, CellTiter-Glo ATP luminescence;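 also: cells exposed to compound for 48 hours before readout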
[13] = growth inhibition of DIPG cells – cell-based, MIPE5.0 library, qHTS (AID 1347068; cut-off not given, nearly all actives have IC50 up to about 30 µM;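 as to IC50: cells exposed to compound for 48 hours before viability readout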); conditions: SU-DIPG-XXV viability
[14] = biological target: NAD(+) hydrolase SARM1 (Homo sapiens) (UniProt Q6SZW1); assay: blocking NAD cleavage by SARM1 SAM-TIR – cell lysate, NAD-Glo luminescence (AID 1508614;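 active = compound whose remaining NAD level is above about 45 nM, limit read from the data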;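 also: higher remaining NAD means stronger inhibition of SARM1 NADase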); conditions: SAM-TIR HEK293T lysate NADase, at 1 µM, stronger effect = higher value
[15] = MELAS cybrid and Rieske KO viability enhancers – cell-based, MELAS cybrids, Rieske KO mouse fibroblasts, CellTiter-Glo, primary screen (AID 1508586;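 active = mean z-score across replicates of 1.96 or higher in either the MELAS or the Rieske mutant cell line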;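 also: z relative to plate mean and SD of compound and empty wells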); conditions: low glucose
[16] = galactose survival enhancers in mitochondrial complex I cybrids – cell-based, galactose medium, ATP luminescence, primary screen (AID 1645843;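 active = z-score of at least 1.8 in each of two replicates, scored against plate mean and spread of sample wells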;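 also: positive z means more ATP and so rescue of galactose-driven cybrid death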); conditions: complex I mutant cybrid cells, 72 h, stronger effect = higher value
[17] = biological target: ATP-dependent translocase ABCB1 (Homo sapiens) (UniProt P08183); assay: P-glycoprotein substrate transport blockade – cell-based (AID 377; in the data active = fluorescence slope change above about 50%); conditions: MDR1-expressing cells, fluorescent substrate accumulation slope; stronger effect = higher value; concentration not given here
[18] = compounds altering viability of human ES cells (AID 493140; call rule not given here;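 also: cells exposed to compounds for four days before counting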); conditions: human embryonic stem cell survival screen; stronger effect = higher value
[19] = measured here: epithelial PC-3E GFP cell survival
[20] = measured here: mesenchymal TEM4-18 mCherry cell survival
[21] = stronger effect = lower value, cell number ratio, induced over uninduced
[22] = measured here: relative caspase fold change +Dox/-Dox
[23] = measured here: total cells with miR-34 induction, stronger effect = lower value
[24] = measured here: total cells without miR-34 induction
[25] = MELAS cybrid survival, CellTiter-Glo 48 h, stronger effect = higher value
[26] = Rieske KO mouse fibroblast survival, CellTiter-Glo 72 h

Mitogen-activated protein kinase 7 (Homo sapiens), sequence (Q13164 whole entry, looked up, the tested form may be a part): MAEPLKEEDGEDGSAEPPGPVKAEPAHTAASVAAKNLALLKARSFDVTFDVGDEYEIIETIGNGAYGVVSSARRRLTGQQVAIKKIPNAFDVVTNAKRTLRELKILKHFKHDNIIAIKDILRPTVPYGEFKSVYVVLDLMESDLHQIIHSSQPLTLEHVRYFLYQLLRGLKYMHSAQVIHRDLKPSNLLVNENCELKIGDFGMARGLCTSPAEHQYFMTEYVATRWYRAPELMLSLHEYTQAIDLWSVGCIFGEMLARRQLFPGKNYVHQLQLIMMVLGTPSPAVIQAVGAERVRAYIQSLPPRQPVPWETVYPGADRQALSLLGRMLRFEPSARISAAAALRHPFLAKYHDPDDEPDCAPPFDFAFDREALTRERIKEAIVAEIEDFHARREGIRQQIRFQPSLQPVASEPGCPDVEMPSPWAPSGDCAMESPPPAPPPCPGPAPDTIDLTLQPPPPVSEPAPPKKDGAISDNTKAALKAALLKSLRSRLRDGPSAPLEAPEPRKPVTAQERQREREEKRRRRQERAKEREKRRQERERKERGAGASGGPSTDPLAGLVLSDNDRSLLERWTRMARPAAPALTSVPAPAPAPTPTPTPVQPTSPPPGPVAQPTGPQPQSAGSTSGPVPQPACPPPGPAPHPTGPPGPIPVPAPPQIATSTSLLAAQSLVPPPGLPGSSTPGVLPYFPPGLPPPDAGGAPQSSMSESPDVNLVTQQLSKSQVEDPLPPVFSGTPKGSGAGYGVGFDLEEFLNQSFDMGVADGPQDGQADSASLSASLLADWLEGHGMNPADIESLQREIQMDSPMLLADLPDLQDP
NAD(+) hydrolase SARM1 (Homo sapiens), sequence (Q6SZW1 whole entry, looked up): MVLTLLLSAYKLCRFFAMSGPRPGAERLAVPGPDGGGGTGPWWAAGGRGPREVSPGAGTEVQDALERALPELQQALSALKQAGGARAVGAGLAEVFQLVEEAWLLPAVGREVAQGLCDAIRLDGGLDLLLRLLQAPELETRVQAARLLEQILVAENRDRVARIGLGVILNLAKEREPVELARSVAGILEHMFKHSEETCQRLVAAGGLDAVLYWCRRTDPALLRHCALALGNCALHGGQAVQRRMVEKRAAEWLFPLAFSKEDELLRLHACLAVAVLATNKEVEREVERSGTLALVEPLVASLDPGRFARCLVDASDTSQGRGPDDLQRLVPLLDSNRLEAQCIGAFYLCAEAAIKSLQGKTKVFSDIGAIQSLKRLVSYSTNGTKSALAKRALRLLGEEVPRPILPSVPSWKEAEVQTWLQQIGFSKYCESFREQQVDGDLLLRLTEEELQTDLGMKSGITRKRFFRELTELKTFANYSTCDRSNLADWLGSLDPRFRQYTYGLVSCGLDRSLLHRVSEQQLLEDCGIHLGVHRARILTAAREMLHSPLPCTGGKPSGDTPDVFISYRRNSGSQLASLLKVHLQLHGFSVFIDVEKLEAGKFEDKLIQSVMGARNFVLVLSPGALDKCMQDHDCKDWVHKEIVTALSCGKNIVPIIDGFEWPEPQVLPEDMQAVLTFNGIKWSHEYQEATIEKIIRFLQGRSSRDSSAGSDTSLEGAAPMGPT
ATP-dependent translocase ABCB1 (Homo sapiens), sequence (P08183 whole entry, looked up): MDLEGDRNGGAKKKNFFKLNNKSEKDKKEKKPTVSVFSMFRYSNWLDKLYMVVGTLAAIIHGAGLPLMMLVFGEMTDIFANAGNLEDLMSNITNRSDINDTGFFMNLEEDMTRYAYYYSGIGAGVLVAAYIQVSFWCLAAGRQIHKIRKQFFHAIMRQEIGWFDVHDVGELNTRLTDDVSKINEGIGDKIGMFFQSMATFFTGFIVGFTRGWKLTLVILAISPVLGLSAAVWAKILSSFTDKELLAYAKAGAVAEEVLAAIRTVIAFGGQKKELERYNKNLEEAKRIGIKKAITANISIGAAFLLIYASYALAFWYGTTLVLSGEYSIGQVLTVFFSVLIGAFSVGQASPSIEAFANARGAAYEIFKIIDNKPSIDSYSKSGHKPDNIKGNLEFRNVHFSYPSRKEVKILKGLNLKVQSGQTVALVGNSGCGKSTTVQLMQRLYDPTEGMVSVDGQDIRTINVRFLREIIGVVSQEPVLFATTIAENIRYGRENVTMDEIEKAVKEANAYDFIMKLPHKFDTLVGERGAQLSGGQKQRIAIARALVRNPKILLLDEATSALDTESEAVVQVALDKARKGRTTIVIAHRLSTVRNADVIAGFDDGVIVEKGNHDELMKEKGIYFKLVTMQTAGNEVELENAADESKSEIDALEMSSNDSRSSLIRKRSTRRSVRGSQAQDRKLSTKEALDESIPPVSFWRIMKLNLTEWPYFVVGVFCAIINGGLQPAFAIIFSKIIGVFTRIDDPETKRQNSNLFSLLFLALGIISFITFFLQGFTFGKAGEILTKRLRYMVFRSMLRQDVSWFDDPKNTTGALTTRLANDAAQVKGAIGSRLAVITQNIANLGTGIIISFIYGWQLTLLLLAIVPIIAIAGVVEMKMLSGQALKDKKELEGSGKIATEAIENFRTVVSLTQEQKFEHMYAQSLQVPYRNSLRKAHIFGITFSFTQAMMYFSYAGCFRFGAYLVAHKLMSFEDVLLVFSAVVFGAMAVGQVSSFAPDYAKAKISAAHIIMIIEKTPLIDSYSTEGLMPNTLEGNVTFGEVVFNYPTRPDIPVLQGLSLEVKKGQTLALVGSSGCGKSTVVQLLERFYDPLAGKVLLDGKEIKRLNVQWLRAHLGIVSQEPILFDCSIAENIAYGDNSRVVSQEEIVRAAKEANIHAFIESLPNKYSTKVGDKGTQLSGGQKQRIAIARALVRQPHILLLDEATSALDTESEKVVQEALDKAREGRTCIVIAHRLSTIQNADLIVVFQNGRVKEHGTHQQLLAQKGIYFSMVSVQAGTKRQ

Compound: CN(C)CC[C@H](c1ccc(Cl)cc1)c1ccccn1
- parasite load remaining [1]: 101% (inactive) and 66.4% (inactive)
- viability [1]: 77.5% and 96.6%
- red/green cell ratio (normalised) [2]: 1.35 (inactive)
- normalised cell number [2, 19]: 0.95
- normalised cell number [2, 20]: 1.28
- outcome [3]: inactive
- outcome [4]: inactive
- outcome [5]: inactive
- outcome [6]: inactive
- fold change [7, 21]: 0.84 (inactive)
- fold change [7, 22]: 2.94
- cell count [7, 23]: 10500
- cell count [7, 24]: 12500
- luciferase signal [8]: 80 AU (inactive)

Compound: CCC(=O)Oc1ccc2c(c1)CCC1C2CC[C@@]2(C)C1CC[C@@H]2OC(=O)CC (stereo partly drawn)
- red/green cell ratio (normalised) [2]: 1.36 (inactive)
- normalised cell number [2, 19]: 0.8
- normalised cell number [2, 20]: 1.09
- fold change [7, 21]: 0.968 (inactive)
- fold change [7, 22]: 0.855
- cell count [7, 23]: 8160
- cell count [7, 24]: 8430

Compound: COc1ccc2nc3cc(Cl)ccc3c(Nc3cc(CN4CCCC4)c(O)c(CN4CCCC4)c3)c2n1
- red/green cell ratio (normalised) [2]: 1.19 (inactive)
- normalised cell number [2, 19]: 0.83
- normalised cell number [2, 20]: 0.98
- AC50 [9]: 9.34 µM (active)
- outcome [3]: inactive
- AC50 [4]: 20.9 µM (active)
- AC50 [10]: 13.2 µM (active)
- AC50 [11]: 7.42 µM (active)
- outcome [6]: inactive
- AC50 [12]: 11.8 µM (active)
- IC50 [13]: 10.5 µM (active)
- fold change [7, 21]: 1.01 (inactive)
- fold change [7, 22]: 0.832
- cell count [7, 23]: 2320
- cell count [7, 24]: 2290
- remaining NAD [14]: 10 nM (inactive)

Compound: CC(=O)NC(CS)C(=O)O (stereo not drawn)
- red/green cell ratio (normalised) [2]: 1.09 (inactive)
- normalised cell number [2, 19]: 1.24
- normalised cell number [2, 20]: 1.36
- outcome [9]: inactive
- outcome [3]: inactive
- outcome [4]: inactive
- outcome [5]: inactive
- outcome [11]: inactive
- outcome [6]: inactive
- outcome [12]: inactive
- outcome [13]: inactive

Compound: C[C@H]1COC2=C1C(=O)C(=O)c1c2ccc2c1CCCC2(C)C
- red/green cell ratio (normalised) [2]: 0.82 (inactive)
- normalised cell number [2, 19]: 0.98
- normalised cell number [2, 20]: 0.8
- AC50 [9]: 20.9 µM (active)
- outcome [3]: inactive
- AC50 [5]: 13.2 µM (active)
- AC50 [10]: 18.6 µM (active)
- AC50 [11]: 20.9 µM (active)
- outcome [6]: inactive
- AC50 [12]: 20.9 µM (active)
- outcome [13]: inactive
- luciferase signal [8]: 80 AU (inactive)

Compound: Oc1cc2c(cc1O)C1c3ccc(O)c(O)c3OCC1(O)C2 (stereo not drawn)
- red/green cell ratio (normalised) [2]: 1.05 (inactive)
- normalised cell number [2, 19]: 1.12
- normalised cell number [2, 20]: 1.18
- outcome [3]: inactive
- outcome [5]: inactive
- outcome [6]: inactive
- outcome [13]: inactive

Compound: CC1/C=C/C=C/C=C/C=C/C=C/C=C/C=C/C(O[C@@H]2O[C@H](C)[C@H](O)[C@@H](O)[C@@H]2N)CC(O)C(C(=O)O)C(O)CC(=O)CC(O)CC(O)CC(O)CC(=O)CCCC(=O)CC(=O)OC1C(C)CC(C)C(O)CC(=O)c1ccc(N)cc1 (stereo partly drawn)
- red/green cell ratio (normalised) [2]: 0.94 (inactive)
- normalised cell number [2, 19]: 1.09
- normalised cell number [2, 20]: 1.03
- fold change [7, 21]: 0.786 (inactive)
- fold change [7, 22]: 1.31
- cell count [7, 23]: 5340
- cell count [7, 24]: 6790

Compound: CC[C@]1(O)CC2CN(CCc3c([nH]c4ccccc34)[C@@](C(=O)OC)(c3cc4c(cc3OC)N(C)[C@H]3[C@@](O)(C(=O)OC)[C@H](OC(C)=O)[C@]5(CC)C=CCN6CC[C@]43[C@@H]65)C2)C1 (stereo partly drawn)
- parasite load remaining [1]: 45.7% (inactive) and 54.9% (inactive)
- viability [1]: 113% and 91%
- red/green cell ratio (normalised) [2]: 1.24 (inactive)
- normalised cell number [2, 19]: 0.16
- normalised cell number [2, 20]: 0.2
- AC50 [9]: 0.0209 µM (active)
- AC50 [10]: 0.0833 µM (active)
- AC50 [11]: 0.0148 µM (active)
- AC50 [12]: 0.0468 µM (active)
- IC50 [13]: 3.32 µM (active)
- fold change [7, 21]: 1.13 (inactive) and 1.04 (inactive)
- fold change [7, 22]: 2.66 and 1.23
- cell count [7, 23]: 1730 and 1930
- cell count [7, 24]: 1530 and 1860
- z-score [15, 25]: -2.11 (inactive)
- z-score [15, 26]: 1.21
- z-score [16]: -1.85 (inactive)

Compound: CC1(C)S[C@@H]2[C@H](NC(=O)[C@H](C(=O)O)c3cccs3)C(=O)N2[C@H]1C(=O)O
- red/green cell ratio (normalised) [2]: 0.96 (inactive)
- normalised cell number [2, 19]: 1.05
- normalised cell number [2, 20]: 1.01
- fold change [7, 21]: 0.949 (inactive)
- fold change [7, 22]: 0.673
- cell count [7, 23]: 9210
- cell count [7, 24]: 9700

Compound: Cc1oc(=O)oc1CN1CCN(c2cc3c(cc2F)c(=O)c(C(=O)O)c2n3C(C)C2)CC1 (stereo not drawn)
- red/green cell ratio (normalised) [2]: 0.94 (inactive)
- normalised cell number [2, 19]: 0.97
- normalised cell number [2, 20]: 0.91
- fold change [7, 21]: 0.994 (inactive)
- fold change [7, 22]: 0.87
- cell count [7, 23]: 9060
- cell count [7, 24]: 9120

Compound: CN[C@@H]1[C@H](O[C@H]2[C@H](O[C@@H]3[C@@H](O)[C@H](O)[C@@H](N=C(N)N)[C@H](O)[C@H]3N=C(N)N)O[C@@H](C)[C@]2(O)C=O)O[C@@H](CO)[C@H](O)[C@H]1O
- fluorescence slope change [17]: 2.1% (inactive)
- survival [18]: 20.6 (inactive)
- parasite load remaining [1]: 51.2% (inactive) and 45.6% (inactive) and 35.8% (inactive)
- viability [1]: 118% and 97.5% and 75%
- red/green cell ratio (normalised) [2]: 0.77 (inactive)
- normalised cell number [2, 19]: 1.28
- normalised cell number [2, 20]: 0.98
- outcome [9]: inactive
- outcome [10]: inactive
- outcome [11]: inactive
- outcome [12]: inactive
- outcome [13]: inactive
- fold change [7, 21]: 0.935 (inactive) and 0.903 (inactive)
- fold change [7, 22]: 0.998 and 1.43
- cell count [7, 23]: 7810 and 9380
- cell count [7, 24]: 8360 and 10400
- z-score [15, 25]: -0.628 (inactive) and -0.564 (inactive)
- z-score [15, 26]: -0.384 and -1.54
- z-score [16]: -0.095 (inactive)

Compound: COC(=O)/C=C/C(=O)OC
- red/green cell ratio (normalised) [2]: 1.23 (inactive)
- normalised cell number [2, 19]: 0.84
- normalised cell number [2, 20]: 1.04
- outcome [9]: inactive
- AC50 [3]: 14.8 µM (active)
- AC50 [5]: 0.935 µM (active)
- outcome [10]: inactive
- outcome [11]: inactive
- outcome [6]: inactive
- outcome [12]: inactive
- outcome [13]: inactive
- fold change [7, 21]: 0.976 (inactive)
- fold change [7, 22]: 1.01
- cell count [7, 23]: 7550
- cell count [7, 24]: 7740
- remaining NAD [14]: 10 nM (inactive)

Compound: NC(N)=NCCCC(N)C(=O)O (stereo not drawn)
- red/green cell ratio (normalised) [2]: 0.83 (inactive)
- normalised cell number [2, 19]: 1.05
- normalised cell number [2, 20]: 0.87
- fold change [7, 21]: 0.874 (inactive)
- fold change [7, 22]: 0.933
- cell count [7, 23]: 8700
- cell count [7, 24]: 9960

Compound: CC1(C)CCC[C@]2(C)[C@H]3CC(=O)O[C@]3(C)CC[C@@H]12
- red/green cell ratio (normalised) [2]: 1.09 (inactive)
- normalised cell number [2, 19]: 1.09
- normalised cell number [2, 20]: 1.19
- outcome [3]: inactive
- outcome [4]: inactive
- outcome [6]: inactive
